The results in this text go back to PubChem BioAssay AID743330 (NMMLSC, 2014).

The subject of the assay is Cdc42. In words: fluorescent GTP concentration effect on GTPase potency – biochemical, four GTPases, bead flow cytometry, mechanism study, profiling panel (AID 743330). To be noted: bead-based flow cytometry, fluorescent GTP binding to GTPases.

Activity calls are given as the source filed them. How the calls were made is not given here.

`CCC1(C)Cc2c(sc(NC(=S)NC(=O)c3ccccc3)c2C(=O)O)CO1` (configuration not stated): the call was inactive. As to `CC1(C)Cc2c(sc(NC(=S)NC(=O)c3ccc(F)cc3)c2C(=O)O)CO1`, the EC50 was 76 nM (active).
